# Source: PubChem BioAssay (Tox21)
# Unmarked numbers belong to inactive results. Inconclusive results are not listed. Entries that show only a call come without a potency. The source made the active and inactive calls. Unless noted, the call rests on the fitted dose curve; in most records, active means well fitted curve in the direction sought with a large enough effect in the repeat runs; inconclusive means weak or mixed curves; inactive means no such curve, though single readings can be large; an effect the other way counts as inactive or inconclusive.
# Assays:
# [1] = qHTS assay for small molecule agonists of the p53 signaling pathway (AID 651631; calls by dose curve; further: nearly all actives have a fitted effect of over 15% in size; further: potency means the concentration at half of the fitted maximal effect)
# Outline: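 Beta-lactamase reporter activity under p53 response elements was quantified in HCT-116 cells by FRET fluorescence, following 16 h incubation with test compounds at 37 °C and 2 h substrate development at room temperature.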
# [2] = qHTS assay for small molecules that induce genotoxicity in human embryonic kidney cells expressing luciferase-tagged ATAD5 (AID 651632); further: nearly all actives have a fitted effect of over 15% in size; further: potency means the concentration at half of the fitted maximal effect
# Outline: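 Quantitative HTS in HEK293T expressing luciferase-tagged ATAD5, whose levels rise upon DNA damage. Exposure ran 16 hr at 37C and 5% CO2, with luminescence read 30 min after Amplite addition at room temperature.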
# [3] = qHTS assay for small molecule agonists of the p53 signaling pathway - cell viability (AID 651633; calls by dose curve;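 further: p53RE-bla HCT reporter cells with a stable beta-lactamase p53 reporter; series mostly up to about 83 µM; nearly all actives have a fitted effect of over 30% in size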)
# Outline: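 p53RE-bla cells, seeded at 4,000 per well and rested 5 h at 37 C/5% CO2, received compounds in DMSO for 16 h at 37 C. CellTiter-Glo was then added, and luminescence was read after 30 min at room temperature to gauge cytotoxicity.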
# [4] = qHTS assay for small molecules that induce genotoxicity in human embryonic kidney cells expressing luciferase-tagged ATAD5 - cell viability (AID 651634; calls by dose curve; further: nearly all actives have a fitted effect of over 25% in size)
# Outline: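 After 15.5 hr incubation with compound at 37C, 5% CO2, HEK293T ATAD5-luciferase cells received CellTiter-Fluor reagent; fluorescence intensity was quantified following 30 min at 37C.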
# [5] = qHTS assay for small molecule disruptors of the mitochondrial membrane potential - cell viability (AID 720634; calls by dose curve;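 further: human HepG2 liver cancer cells; series mostly up to about 83 µM; nearly all actives have a fitted effect of over 20% in size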)
# Outline: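 ATP-based luminescent viability readout (CellTiter-Glo, 30 min, room temperature) in HepG2 cells multiplexed with the m-MPI membrane potential dye; compound exposure lasted 1 hr at 37 C.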
# [6] = qHTS assay for small molecule disruptors of the mitochondrial membrane potential (AID 720635); further: potency means the concentration at half of the fitted maximal effect
# Outline: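 HepG2 cells (2,000/well) attached overnight at 37C, then took compound for 1 hr at 37C, 5% CO2. Mito-MPS dye was added for 30 min; fluorescence was read at 490/535 nm (monomers) and 540/590 nm (aggregates).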
# [7] = qHTS assay to test for compound auto fluorescence at 590 nm (red) in HepG2 cells (AID 720674)
# Outline: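 Compound auto-fluorescence is scored relative to Rose Bengal sodium, measured at 540/590 nm in live HepG2 cultures after 1 hr compound contact (37 C, 5% CO2).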
# [8] = qHTS assay to test for compound auto fluorescence at 535 nm (green) in HepG2 cells (AID 720675)
# [9] = qHTS assay to test for compound auto fluorescence at 460 nm (blue) in HEK293 cells (AID 720678)
# Outline: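 HEK293 cells (2,000/well, medium with 10% dialyzed FBS) attached 4-5 hr, then exposed to compound overnight at 37C, 5% CO2. Blue fluorescence read at 405/460 nm, with triamterene as reference fluorophore.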
# [10] = qHTS assay to test for compound auto fluorescence at 590 nm (red) in HEK293 cells (AID 720679)
# Outline: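 HEK293 cells (2,000/well, 10% dialyzed FBS) attached 4-5 hr, then dosed with compound or DMSO and incubated overnight at 37C, 5% CO2. Red fluorescence read at 540/590 nm, Rose Bengal sodium as reference fluorophore.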
Structure (SMILES),Potency [1],Potency [2],Potency [3],Potency [4],Potency [5],Potency [6],outcome [7],outcome [8],Potency [9],outcome [10]
C=CC(C)(O)CC/C=C(/C)CCC=C(C)C (stereo not drawn),inactive,inactive,inactive,inactive,inactive,inactive,inactive,inactive,inactive,inactive
COc1ccc(/C=C/S(=O)(=O)NC(=O)c2ccc(C)cc2Cl)cc1,30.6 µM (active),21.7 µM (active),inactive,inactive,inactive,61.1 µM (active),inactive,inactive,inactive,inactive
CC(CN=Cc1ccccc1O)N=Cc1ccccc1O (stereo not drawn),inactive,inactive,inactive,inactive,inactive,inactive,inactive,inactive,inactive,inactive
O=c1[nH][nH]c2ccccc12,inactive,inactive,inactive,inactive,inactive,inactive,inactive,inactive,inactive,inactive
CCCCOC(=O)CC#N,inactive,inactive,inactive,inactive,inactive,,inactive,inactive,inactive,inactive
CC(C)(O)C(=O)O,inactive,inactive,inactive,inactive,inactive,,inactive,inactive,inactive,inactive
Sc1nc(S)nc(S)n1,inactive,inactive,inactive,inactive,inactive,,inactive,inactive,inactive,inactive
CCCCCCCCCCCCCCCCC(=O)O,inactive,inactive,inactive,inactive,inactive,,inactive,inactive,inactive,inactive
Nc1ncnc2c1ncn2[C@@H]1O[C@H](CO)[C@@H](O)[C@H]1O,inactive,inactive,inactive,inactive,inactive,,inactive,inactive,inactive,inactive
CCCCCO,inactive,inactive,inactive,inactive,inactive,,inactive,inactive,inactive,inactive
O=P(c1ccccc1)(c1ccccc1)c1ccccc1,inactive,inactive,inactive,inactive,inactive,,inactive,inactive,inactive,inactive
Cc1cc(N)n(-c2ccccc2)n1,inactive,inactive,inactive,inactive,inactive,,inactive,inactive,inactive,inactive
O=C(O)COCC(=O)O,inactive,inactive,inactive,inactive,inactive,,inactive,inactive,inactive,inactive
O=C(O)c1cc(C(=O)O)c(C(=O)O)cc1C(=O)O,inactive,inactive,inactive,inactive,inactive,,inactive,inactive,inactive,inactive
FC1(F)C(F)(F)C(F)(F)C2(F)C(F)(C1(F)F)C(F)(F)C(F)(F)C1(F)C(F)(F)C(F)(F)C(F)(F)C(F)(F)C12F (stereo not drawn),inactive,inactive,inactive,inactive,inactive,,inactive,inactive,inactive,inactive
CO[C@@H]1COCC[C@@H]1N[C@@H]1CC[C@@](C(=O)N2CCc3ncc(C(F)(F)F)cc3C2)(C(C)C)C1,inactive,inactive,inactive,inactive,inactive,,inactive,inactive,inactive,inactive
CS(C)=O,inactive,inactive,inactive,inactive,inactive,,inactive,inactive,inactive,inactive
CC(=O)Nc1cccc(N)c1,inactive,inactive,inactive,inactive,inactive,,inactive,inactive,inactive,inactive
Cc1c(Cl)cccc1[N+](=O)[O-],inactive,inactive,inactive,inactive,inactive,,inactive,inactive,inactive,inactive
NCCOCCOCCN,inactive,inactive,inactive,inactive,inactive,,inactive,inactive,inactive,inactive
COc1cc(C)c(Cc2cnc(N)nc2N)cc1OC,inactive,inactive,inactive,inactive,inactive,,inactive,inactive,inactive,inactive
C[Si](C)(C)O[Si](C)(C)O[Si](C)(C)C,inactive,inactive,inactive,inactive,inactive,,inactive,inactive,inactive,inactive
Cc1ccccc1CCO,inactive,inactive,inactive,inactive,inactive,,inactive,inactive,inactive,inactive
S=c1[nH][nH]c(=S)s1,inactive,inactive,inactive,inactive,inactive,,inactive,inactive,inactive,inactive
Clc1cc(Cl)c2c(c1)N=C1CCCCCN1C2,inactive,inactive,inactive,inactive,inactive,,inactive,inactive,inactive,inactive
C=C(C)C(=O)OCCCCCCCCCCOC(=O)C(=C)C,inactive,inactive,inactive,inactive,inactive,,inactive,inactive,inactive,inactive
